According to PubChem BioAssay AID1159580 (chemical genetic matrix, 2015):
Among all 5,500 compounds or so, about 2,000 (36%) were called active. About 18% were inconclusive and are not listed. Rule as the data show it: active = normalized growth mostly below about 0.91 (no sharp cut-off); inconclusive = no clear call, values can overlap the other calls; inactive = mostly above about 0.92. The list shows a part of the results.

Experiment: chemical genetic growth profiling, strain panel (AID 1159580);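 also: tested at 20 µM; growth read once vehicle control cultures reached saturation at 30 °C; 1 = growth at the plate median or of vehicle wells; lower values mean less growth of the strain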
Conditions: growth OD

Measured: normalized growth

CC(=O)NCCCCCC(=O)O
inactive: S. cerevisiae deletion strains, locus YJL187C, strain SWE1, active compounds read low 1.01 | S. cerevisiae deletion strains, locus YJR043C, strain POL32, active compounds read low 1.01 | S. cerevisiae deletion strains, locus YJR075W, strain HOC1, active compounds read low 1.02 | S. cerevisiae deletion strains, locus YKL009W, strain mrt4, active compounds read low 0.997 | S. cerevisiae deletion strains, locus YKL068W, active compounds read low 0.994 | S. cerevisiae deletion strains, locus YKL085W, strain MDH1 (second series), active compounds read low 0.989 | S. cerevisiae deletion strains, locus YKL085W, strain MDH1, active compounds read low 0.989 | S. cerevisiae deletion strains, locus YKL160W, strain elf1, active compounds read low 1.03 | S. cerevisiae deletion strains, locus YKL190W, strain CNB1, active compounds read low 1.01 | S. cerevisiae deletion strains, locus YKR001C, strain vps1, active compounds read low 1.01 | S. cerevisiae deletion strains, locus YKR026C, strain gcn3, active compounds read low 0.963 | S. cerevisiae deletion strains, locus YKR091W, strain srl3, active compounds read low 0.985 | S. cerevisiae deletion strains, locus YLL001W, strain dnm1, active compounds read low 1.01 | S. cerevisiae deletion strains, locus YLL026W, active compounds read low 1.01 | S. cerevisiae deletion strains, locus YLL041C, strain sdh2, active compounds read low 0.994 | S. cerevisiae deletion strains, locus YLR027C, strain aat2, active compounds read low 1.02 | S. cerevisiae deletion strains, locus YLR039C, strain RIC1, active compounds read low 1.04 | S. cerevisiae deletion strains, locus YLR058C, strain SHM2, active compounds read low 1.02 | S. cerevisiae deletion strains, locus YLR102C, strain apc9, active compounds read low 0.989 | S. cerevisiae deletion strains, locus YLR221C, strain rsa3, active compounds read low 1 | S. cerevisiae deletion strains, locus YLR258W, strain gsy2, active compounds read low 0.992 | S. cerevisiae deletion strains, locus YLR262C, strain YPT6 (second series), active compounds read low 1.02 | S. cerevisiae deletion strains, locus YLR262C, strain YPT6, active compounds read low 1.07 | S. cerevisiae deletion strains, locus YLR268W, strain sec22, active compounds read low 0.996 | S. cerevisiae deletion strains, locus YLR320W, strain mms22, active compounds read low 1 | S. cerevisiae deletion strains, locus YLR330W, strain CHS5, active compounds read low 1.01 | S. cerevisiae deletion strains, locus YLR342W, strain FKS1 (second series), active compounds read low 1 | S. cerevisiae deletion strains, locus YLR342W, strain FKS1, active compounds read low 0.982 | S. cerevisiae deletion strains, locus YLR357W, strain rsc2, active compounds read low 1.01 | S. cerevisiae deletion strains, locus YLR370C, strain arc18, active compounds read low 0.991 | S. cerevisiae deletion strains, locus YLR371W, strain rom2, active compounds read low 0.983 | S. cerevisiae deletion strains, locus YLR384C, strain iki3, active compounds read low 0.983 | S. cerevisiae deletion strains, locus YLR418C, strain cdc73, active compounds read low 0.963 | S. cerevisiae deletion strains, locus YML016C, strain PPZ1, active compounds read low 1.01 | S. cerevisiae deletion strains, locus YML032C, strain rad52, active compounds read low 0.986 | S. cerevisiae deletion strains, locus YML120C, strain ndi1, active compounds read low 1.01 | S. cerevisiae deletion strains, locus YML124C, strain tub3, active compounds read low 0.989 | S. cerevisiae deletion strains, locus YMR058W, strain fet3, active compounds read low 0.981 | S. cerevisiae deletion strains, locus YMR078C, strain ctf18, active compounds read low 1 | S. cerevisiae deletion strains, locus YMR125W, strain sto1, active compounds read low 0.986 | S. cerevisiae deletion strains, locus YMR129W, active compounds read low 0.976 | S. cerevisiae deletion strains, locus YMR205C, strain PFK2, active compounds read low 0.968 | S. cerevisiae deletion strains, locus YMR223W, strain ubp8, active compounds read low 0.976 | S. cerevisiae deletion strains, locus YMR231W, strain pep5, active compounds read low 0.978 | S. cerevisiae deletion strains, locus YMR307W, strain GAS1, active compounds read low 1.01 | S. cerevisiae deletion strains, locus YNL067W, strain RPL9B, active compounds read low 1.02 | S. cerevisiae deletion strains, locus YNL071W, strain lat1, active compounds read low 0.989 | S. cerevisiae deletion strains, locus YNL209W, strain ssb2, active compounds read low 0.994 | S. cerevisiae deletion strains, locus YNL233W, strain BNI4, active compounds read low 1.03 | S. cerevisiae deletion strains, locus YNL248C, strain rpa49, active compounds read low 1.01 | S. cerevisiae deletion strains, locus YNL250W, strain rad50, active compounds read low 0.992 | S. cerevisiae deletion strains, locus YNL271C, strain bni1, active compounds read low 0.971 | S. cerevisiae deletion strains, locus YNL298W, strain CLA4, active compounds read low 0.986 | S. cerevisiae deletion strains, locus YNL307C, strain MCK1, active compounds read low 0.988 | S. cerevisiae deletion strains, locus YNL322C, strain KRE1 (second series), active compounds read low 0.995 | S. cerevisiae deletion strains, locus YNL322C, strain KRE1, active compounds read low 1.01 | S. cerevisiae deletion strains, locus YNR049C, strain mso1, active compounds read low 0.973 | S. cerevisiae deletion strains, locus YNR052C, strain pop2, active compounds read low 0.995 | S. cerevisiae deletion strains, locus YOL006C, strain TOP1, active compounds read low 1.09 | S. cerevisiae deletion strains, locus YOL012C, strain htz1 0.886 | S. cerevisiae deletion strains, locus YOL147C, strain pex11, active compounds read low 0.988 | S. cerevisiae deletion strains, locus YOR001W, strain rrp6, active compounds read low 1.04 | S. cerevisiae deletion strains, locus YOR061W, strain CKA2, active compounds read low 1.02 | S. cerevisiae deletion strains, locus YOR069W, strain VPS5, active compounds read low 1.01 | S. cerevisiae deletion strains, locus YOR070C, strain gyp1, active compounds read low 0.994 | S. cerevisiae deletion strains, locus YOR080W, strain dia2, active compounds read low 0.988 | S. cerevisiae deletion strains, locus YOR083W, strain WHI5, active compounds read low 1.06 | S. cerevisiae deletion strains, locus YOR106W, strain vam3, active compounds read low 1.01 | S. cerevisiae deletion strains, locus YOR136W, strain idh2, active compounds read low 0.985 | S. cerevisiae deletion strains, locus YOR144C, strain elg1, active compounds read low 0.978 | S. cerevisiae deletion strains, locus YOR184W, strain ser1, active compounds read low 0.982 | S. cerevisiae deletion strains, locus YOR265W, strain rbl2, active compounds read low 1.01 | S. cerevisiae deletion strains, locus YOR270C, strain vph1, active compounds read low 0.968 | S. cerevisiae deletion strains, locus YOR290C, strain snf2, active compounds read low 0.939 | S. cerevisiae deletion strains, locus YOR316C, strain cot1, active compounds read low 0.987 | S. cerevisiae deletion strains, locus YPL051W, strain arl3, active compounds read low 1.02 | S. cerevisiae deletion strains, locus YPL055C, strain LGE1, active compounds read low 1.07 | S. cerevisiae deletion strains, locus YPL078C, strain atp4, active compounds read low 1 | S. cerevisiae deletion strains, locus YPL106C, strain sse1, active compounds read low 0.977 | S. cerevisiae deletion strains, locus YPL240C, strain hsp82, active compounds read low 0.99 | S. cerevisiae deletion strains, locus YPR119W, strain clb2, active compounds read low 0.993 | S. cerevisiae deletion strains, locus YPR141C, strain kar3, active compounds read low 0.989 | S. cerevisiae deletion strains, locus YPR163C, strain tif3, active compounds read low 0.98 | S. cerevisiae deletion strains, locus YPR167C, strain met16, active compounds read low 0.977 | S. cerevisiae deletion strains, strain wtn01, active compounds read low 0.976 | S. cerevisiae strains, strain wild type, active compounds read low 1.01
